PubChem BioAssay (EPA / NIEHS)
Results filed as inconclusive are left out. Activity calls are given as the source filed them. Rule for the calls: active = hit-call score of the fitted dose curve at least 0.9, where 1 is the maximum; inconclusive = response in the unintended direction; inactive = score below 0.9.

Columns and labels:
[1] = Tanguay_ZF_120hpf_SOMI_legacy: (Legacy) Oregon State University Tanguay Lab 120 Hour Post-fertilization zebrafish Assay for Somite Malformation (AID 2283647)
Outline: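 Binary somite-defect scoring at 120 hpf, omitted for embryos that died, in wild-type (Tropical 5D) zebrafish with chorion removed by pronase at 4 hpf; static exposure began 6 hpf, single embryos per well, 28C, 0.64% DMSO; fitted positive versus DMSO.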

[2] = Tanguay_ZF_120hpf_PFIN_legacy: (Legacy) Oregon State University Tanguay Lab 120 Hour Post-fertilization zebrafish Assay for Pectoral Fin Malformation (AID 2283648);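 note: each larva judged yes or no for fin defect by brightfield with dead larvae skipped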
Outline: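 Pectoral fin malformation was recorded as a binary endpoint at 120 hpf in wild-type Tropical 5D larvae, which had been dechorionated and exposed statically from 6 hpf at 28C in 0.64% DMSO. Dead embryos were excluded.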

[3] = Tanguay_ZF_120hpf_CFIN_legacy: (Legacy) Oregon State University Tanguay Lab 120 Hour Post-fertilization zebrafish Assay for Caudal Fin Malformation (AID 2283649)
Outline: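 Binary brightfield scoring of caudal fin defects at 120 hpf after static, light-shielded exposure at 28C from 6 hpf. Tropical 5D embryos, chorion removed with pronase at 4 hpf, final DMSO 0.64%.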

[4] = Tanguay_ZF_120hpf_PIG_legacy: (Legacy) Oregon State University Tanguay Lab 120 Hour Post-fertilization zebrafish Assay for Pigmentation Malformation (AID 2283650)
Outline: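 Pigment malformation recorded as a binary call at 120 hpf in zebrafish (Tropical 5D) exposed singly from 6 hpf after pronase dechorionation. Static, sealed, 28C exposure, 0.64% DMSO; mortality excludes scoring; positive-direction fit against DMSO.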

[5] = Tanguay_ZF_120hpf_CIRC_legacy: (Legacy) Oregon State University Tanguay Lab 120 Hour Post-fertilization zebrafish Assay for Circulatory Malformation (AID 2283651)
Outline: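 Binary circulatory malformation call at 120 hpf by brightfield imaging of zebrafish larvae; chorion removed at 4 hpf, static exposure from 6 hpf in sealed dark plates at 28C, final DMSO 0.64%; non-mortality endpoints skipped if embryo died.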

[6] = Tanguay_ZF_120hpf_SWIM_legacy: (Legacy) Oregon State University Tanguay Lab 120 Hour Post-fertilization zebrafish Assay for Swim Bladder Malformation (AID 2283654);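 note: swim bladder malformation in each larva scored yes or no under brightfield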
Outline: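 Scoring is binary for swim bladder defects at 120 hpf, by brightfield inspection of zebrafish larvae. Embryos were exposed singly from 6 hpf after pronase dechorionation, at 28C with 0.64% DMSO; mortality excluded scoring.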

[7] = Tanguay_ZF_120hpf_NC_legacy: (Legacy) Oregon State University Tanguay Lab 120 Hour Post-fertilization zebrafish Assay for Notochord and Tail Malformation (AID 2283656)
Outline: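 Binary scoring of notochord distortion by brightfield microscopy; embryos dying were not scored. Wild-type Tropical 5D embryos, chorion removed, exposed singly and statically from 6 to 120 hpf, 28C, sealed, 0.64% DMSO.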

[8] = Tanguay_ZF_120hpf_TRUN_legacy: (Legacy) Oregon State University Tanguay Lab 120 Hour Post-fertilization zebrafish Assay for Truncated Body (AID 2283655)
Outline: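 Binary presence/absence of truncated body is recorded at 120 hpf by brightfield, with non-mortality endpoints skipped after death. Exposure is static from 6 hpf in sealed dark plates at 28C, using dechorionated wild-type zebrafish, 0.64% DMSO.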

Measured: outcome

COC(=O)N(C(=O)N1CO[C@@]2(C(=O)OC)Cc3cc(Cl)ccc3C2=N1)c1ccc(OC(F)(F)F)cc1
not listed: [8]
inactive: all other assays above

N#Cc1c(Cl)cccc1Cl
inactive: all assays above

O=P(O)(O)CCCl
inactive: all assays above

Cc1c(COC(=O)[C@@H]2[C@H](/C=C(\Cl)C(F)(F)F)C2(C)C)cccc1-c1ccccc1
inactive: all assays above

COc1ccc(-c2ccccc2)cc1NNC(=O)OC(C)C
inactive: all assays above

Cc1nc(N(C)C)nc(OC(=O)N(C)C)c1C
not listed: [7]
inactive: all other assays above

CCSC(=O)N1CCCCCC1
not listed: [7]
inactive: all other assays above

COP(=S)(OC)Oc1ccc([N+](=O)[O-])c(C)c1
inactive: all assays above

COC(=O)c1c(C(F)F)nc(C(F)(F)F)c(C2=NCCS2)c1CC(C)C
inactive: all assays above

N#Cc1c[nH]cc1-c1cccc2c1OC(F)(F)O2
not listed: [7]
inactive: all other assays above

CCOc1nc(F)cc2nc(S(=O)(=O)Nc3c(Cl)cccc3Cl)nn12
inactive: all assays above

N#CN=C1SCCN1Cc1ccc(Cl)nc1
not listed: [7]
inactive: all other assays above

COP(=O)(OC)O/C(C)=C/C(=O)N(C)C
inactive: all assays above

CCN(CC)C(=O)C(C)Oc1cccc2ccccc12 (configuration not stated)
inactive: all assays above

CC(C)(C)C(=O)C(Oc1ccc(Cl)cc1)n1cncn1 (configuration not stated)
inactive: all assays above

CC(C)NC(=O)N1CC(=O)N(c2cc(Cl)cc(Cl)c2)C1=O
not listed: [8]
inactive: all other assays above
